PubChem BioAssay AID2534 (National Center for Advancing Translational Sciences (NCATS), 2010)
Records with an inconclusive call do not appear. Activity calls are given as the source filed them. Calls come from the whole dose curve; as a rule, active = well fitted curve in the direction sought with a large enough effect; inconclusive = small, poorly fitted or top-dose-only effect, or effect the other way, or another doubt; inactive = no such curve, though single readings can be large or run the other way.

Molecular target: Pyruvate kinase PKLR (Homo sapiens) (UniProt P30613)
Sequence (P30613 whole entry, looked up): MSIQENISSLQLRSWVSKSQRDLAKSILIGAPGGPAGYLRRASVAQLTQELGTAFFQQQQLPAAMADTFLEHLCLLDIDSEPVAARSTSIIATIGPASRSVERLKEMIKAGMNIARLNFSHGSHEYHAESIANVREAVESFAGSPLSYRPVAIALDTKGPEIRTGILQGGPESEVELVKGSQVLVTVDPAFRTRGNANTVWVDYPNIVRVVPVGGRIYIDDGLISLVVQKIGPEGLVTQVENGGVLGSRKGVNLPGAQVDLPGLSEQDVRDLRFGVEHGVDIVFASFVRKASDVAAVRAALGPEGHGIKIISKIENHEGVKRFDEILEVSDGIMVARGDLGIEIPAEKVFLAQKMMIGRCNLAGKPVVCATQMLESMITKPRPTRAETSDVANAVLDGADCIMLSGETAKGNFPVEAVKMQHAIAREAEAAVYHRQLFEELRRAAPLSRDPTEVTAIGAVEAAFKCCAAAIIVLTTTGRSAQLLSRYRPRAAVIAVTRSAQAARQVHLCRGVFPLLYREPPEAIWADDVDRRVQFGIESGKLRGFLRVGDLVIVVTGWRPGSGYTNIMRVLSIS
Experiment: Secondary Concentration-Response Assay for Activators of Human Reticulocyte Pyruvate Kinase: for Probe SAR
Conditions: purified hPK-R, ATP production, Kinase-Glo luminescence; series mostly up to 57.5 µM; activity change, negative = inhibition: at the top concentration
Text: NIH Chemical Genomics Center [NCGC]
Wael M. Rabeh, Lyudmila Nedyalkova and Hee-Wan Park [Structural Genomics Consortium, 100 College St. Toronto, Ontario, Canada]
Human pyruvate kinase reticulocyte (hPK-R) enzyme was supplied as a highly purified (>95% pure) preparation from Structural Genomics Consortium in Toronto (Ontario, Canada) and assayed for its ability to generate ATP from ADP using phosphoenolpyruvate (PEP) as a substrate. ATP generation was detected in a coupled reaction by luciferase-mediated luminescence, an ATP-dependent process. Pyruvate kinase substrates, PEP and ADP, were present in the assay at Km and approximately 10-fold below Km respectively. The enzyme was assayed at an intermediate level of activity to screen for both inhibitors and activators.
NCGC Assay Protocol Summary for R-isoform
Three uL of substrate mix (at r.t.) in assay buffer (50 mM Imidazole pH7.2, 50 mM KCl, 7 mM MgCl2, 0.01% Tween 20, 0.05% BSA) was dispensed into white solid bottom 1,536 well microtiter plates so that the final concentrations of substrates in the assay were 0.1 mM ADP and 0.5 mM PEP. 23 nL of compound were delivered by a pin tool and 1 uL of enzyme mix (final concentration of 0.1 nM) in assay buffer (4 degree Celsius) was added. Plates were incubated at room temperature for 1 hour. Two uL of detection mix (Kinase-Glo, Promega; at 4 degree Celsius protected from light) was added and luminescence read by a ViewLux (Perkin Elmer) at 1 second exposure/plate. Data were normalized to the uninhibited (row 31). Additionally, a no enzyme and 5-fold enzyme control was dispensed in row 32, split equally between the two conditions.

Activity change, negative = inhibition, inactive:
O=C1CCc2cc(S(=O)(=O)Nc3cccc(F)c3)ccc2N1 -6.29%
O=C1CCc2cc(S(=O)(=O)Nc3ccc4ccccc4c3)ccc2N1 3.45%
O=C1CCc2cc(S(=O)(=O)Nc3ccc4c(c3)OCCO4)ccc2N1 12.4%
CCNc1cccc(S(=O)(=O)N2CCCN(S(=O)(=O)c3ccc4c(c3)OCCO4)CC2)c1 25.1%
O=C1CCc2cc(S(=O)(=O)Nc3ccc4ncccc4c3)ccc2N1 6.24%
CN(C)c1cccc(S(=O)(=O)N2CCCN(S(=O)(=O)c3ccc4c(c3)OCCO4)CC2)c1 18.2%
O=C1CCc2cc([S+](=O)([O-])NC3CCOCC3)ccc2N1 -3.67%
O=C1c2ccccc2C(=O)N1c1cccc2cnccc12 4.76%
Cc1ccc(C)c(SC2=N[S+](=O)([O-])c3cc(C(=O)Nc4ccc5ncccc5c4)ccc32)c1 -22.6%
Cc1c(Cl)cccc1NS(=O)(=O)c1cc2c(cc1Cl)CCC(=O)N2 1.15%
CC(C)Nc1cccc(S(=O)(=O)N2CCCN(S(=O)(=O)c3ccc4c(c3)OCCO4)CC2)c1 15.9%
Cc1cc(NS(=O)(=O)c2ccc3c(c2)CCC(=O)N3)ccc1Cl 6.47%
O=C1CCc2cc(S(=O)(=O)Nc3ccc4c(c3)CCC4)ccc2N1 11%
O=C(O)c1ccccc1SC1=NS(=O)(=O)c2ccccc21 -92.8%
O=C1CCc2cc(S(=O)(=O)Nc3cccnc3)ccc2N1 1.36%
O=C1c2ccccc2C(=O)N1c1ccc2ncccc2c1 14.8%
Cc1ccc(NS(=O)(=O)c2ccc3c(c2)CCC(=O)N3)cc1Cl -0.942%
O=C1CCc2cc(S(=O)(=O)Nc3ccc(F)c(Cl)c3)ccc2N1 -3.48%
O=C1CCc2cc(S(=O)(=O)NCc3ccccc3)ccc2N1 8.42%
O=C1c2ccccc2C(=O)N1c1ccccn1 3.08%
O=C1CCc2cc(S(=O)(=O)Nc3ccncc3)ccc2N1 3.56%
O=C1c2ccccc2C(=O)N1c1noc2ccccc12 -7.43%
Cc1ccc(Cl)cc1NS(=O)(=O)c1cc2c(cc1F)NC(=O)CC2 -16.4%
O=C1c2ccccc2C(=O)N1c1cc(=O)c2ccccc2[nH]1 2.34%
O=C1CCc2cc(S(=O)(=O)Nc3ccc(Cl)c(Cl)c3)c(F)cc2N1 2.57%
O=C1c2ccccc2C(=O)N1c1cccc(Cl)c1 3.13%
O=C1CCc2cc(S(=O)(=O)Nc3ccccc3F)ccc2N1 -5.2%
O=C1c2ccccc2C(=O)N1c1cnc2ccccc2c1 10.5%
O=C1CCc2cc(S(=O)(=O)Nc3ccccc3Cl)ccc2N1 1.37%
O=C1c2ccccc2C(=O)N1Cc1cccnc1 4.78%
N#Cc1cccc(NS(=O)(=O)c2ccc3c(c2)CCC(=O)N3)c1 4.74%
O=C1c2ccccc2C(=O)N1c1ccc2ccccc2n1 -5.73%
Cc1cc(N2C(=O)c3ccccc3C2=O)n[nH]1 -9.57%
O=C1CCc2cc(S(=O)(=O)Nc3cccc(C(F)(F)F)c3)ccc2N1 1.1%
O=C1CCc2cc(Cl)c(S(=O)(=O)Nc3ccc(Cl)c(Cl)c3)cc2N1 -1.27%
O=C1c2ccccc2C(=O)N1c1cccc2ccncc12 11.9%
CCCCN1C(=O)c2ccccc2C1=O 4.02%
Cc1ccc(NS(=O)(=O)c2ccc3c(c2)n(C)c(=O)n3C)cc1C 12.9%

outcome, inactive:
O=S(=O)(c1ccc2c(c1)OCCO2)N1CCN(S(=O)(=O)c2c(F)cccc2F)CC1
Cc1cc2c(s1)c1cnn(Cc3ccccc3F)c(=O)c1n2C
